Some test systems named below: NCI-H23 lung; NCI-H226 lung; NCI-H322M lung; HOP-62 NSCLC; NCI-H460 lung; NCI-H522 lung; A549/ATCC NSCLC; 786-0 renal; COLO 205 colon; HOP-92 NSCLC.
Common to all, as to assay: NCI-60 one-dose screen, 48 h (100 = growth as untreated, 0 = no growth, -100 = all killed)
Holding throughout (conditions): 10 µM unless noted

About 83,000 compounds went through this panel and 20% of them were active in at least one assay; those are over-represented in the sample as a whole.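 In brief: 96-well plates, 48 h treatment, single concentration, percent growth endpoint.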 A number with no mark means an inactive call. The source made the active and inactive calls. Rule for the calls: active = growth percent below 10; inactive = the rest.

Regarding `O=C(C[C@]1(O)C(=O)Nc2ccccc21)c1cccc(C(F)(F)F)c1`, the growth in the experiment on NCI-H23 lung was 92.5%; with NCI-H226 lung, 86.3%; in the experiment on NCI-H322M lung it was 84.4%; in the experiment with HOP-62 NSCLC, 78.8%; in the experiment on NCI-H460 lung, 97.4%; in the experiment with NCI-H522 lung it was 87.1%. The growth was 99.2% in the experiment on A549/ATCC NSCLC, 95.7% with 786-0 renal and 89.5% in the experiment with COLO 205 colon.
Take `Cn1cc(-c2csc(-c3c[nH]c4ccccc34)n2)c2cnccc21`: the growth in the experiment with NCI-H23 lung was 85.5%; in the experiment with NCI-H226 lung, 87.7%; in the experiment with NCI-H322M lung it was 90.2%; with HOP-62 NSCLC, 8.92% (active); with NCI-H460 lung, -17.7% (active); with HOP-92 NSCLC, 72.7%. Besides, the growth with NCI-H522 lung was -39.6% (active); with A549/ATCC NSCLC it was 18%; with 786-0 renal, -87% (active); in the experiment on COLO 205 colon, -37.3% (active).
On to `O=c1[nH]c(-c2ccccc2)nc2sc3cc(O)ccc3c12`, for which the growth with NCI-H23 lung was 84.6%; with NCI-H226 lung it was 79.6%; with NCI-H322M lung, 81.2%; in the experiment with HOP-62 NSCLC, 105%; in the experiment on NCI-H460 lung, 84.1%; in the experiment with NCI-H522 lung, 75.5%. The growth in the experiment on A549/ATCC NSCLC is 81.6%; in the experiment on 786-0 renal, 79.3%; in the experiment with COLO 205 colon, 110%.
For the molecule `CCOC(=O)c1ccc(NC(=O)c2nc(-c3cc(OC)c(OC)c(OC)c3)n(-c3ccc(Cl)cc3)n2)cc1`, the growth in the experiment with NCI-H23 lung was 91.3%; in the experiment with NCI-H226 lung, 90.9%; in the experiment on NCI-H322M lung it was 81.1%; in the experiment on HOP-62 NSCLC, 97.6%; in the experiment on NCI-H460 lung, 97.1%; with NCI-H522 lung, 67.2%. Besides, the growth in the experiment with A549/ATCC NSCLC is 88.9%; with 786-0 renal, 93.5%; in the experiment with COLO 205 colon, 104%.
As for `Cn1c(=O)cc2c3c(c(NCCCO)ccc31)C(=O)c1ccccc1-2`, the growth in the experiment with NCI-H23 lung was 47.2%; in the experiment on NCI-H226 lung, 38.4%; with NCI-H322M lung, 41.4%; in the experiment on HOP-62 NSCLC, 43.8%; in the experiment with NCI-H460 lung, 16.8%; with NCI-H522 lung, 22.2%. The growth in the experiment with A549/ATCC NSCLC is 33.5%; with 786-0 renal it was 38.6%; in the experiment with COLO 205 colon, 27.8%.
For the molecule `c1csc(-c2ccc(CNc3c4ccccc4nc4ccccc34)cc2)c1`, the growth in the experiment with NCI-H23 lung was 38.2%; in the experiment with NCI-H226 lung it was 69%; with NCI-H322M lung, 50.6%; in the experiment on HOP-62 NSCLC, 54.6%; in the experiment on NCI-H460 lung, 12.9%; in the experiment on NCI-H522 lung, 28.9%. Besides, the growth with A549/ATCC NSCLC is 26.7%; in the experiment with 786-0 renal, 30.1%; with COLO 205 colon, 5.13% (active).
As for `CCN(C)S(=O)(=O)Nc1cccc(Nc2ncnc3cc(NC(=O)CCl)ccc23)c1Cl`, the growth in the experiment with NCI-H23 lung is -27.1% (active); in the experiment with NCI-H226 lung it was 6.77% (active); in the experiment on NCI-H322M lung, 73.9%; in the experiment on HOP-62 NSCLC, -50.1% (active); in the experiment with NCI-H460 lung it was -22.5% (active); in the experiment with HOP-92 NSCLC it was 24.6%. For the same molecule, the growth was -70.6% (active) in the experiment on NCI-H522 lung, 18.5% in the experiment on A549/ATCC NSCLC, -82.8% (active) in the experiment on 786-0 renal and -33.9% (active) with COLO 205 colon.
For `COc1ccc(C(C)=O)cc1S(=O)(=O)Nc1c(N)nc(SC)[nH]c1=O`, the growth was 91.3% in the experiment on NCI-H23 lung; 104% in the experiment with NCI-H226 lung; 96.9% with NCI-H322M lung; 110% with HOP-62 NSCLC; 103% in the experiment with NCI-H460 lung; 98.6% in the experiment on NCI-H522 lung. Besides, the growth in the experiment with A549/ATCC NSCLC was 99.7%; in the experiment on 786-0 renal, 102%.
As for `Cn1cc(-c2nonc2-c2cn(C)c3ccccc23)c2ccccc21`, the growth in the experiment on NCI-H23 lung was 43.1%; with NCI-H226 lung, 81%; in the experiment on NCI-H322M lung it was 47%; in the experiment with HOP-62 NSCLC, 21.2%; in the experiment on NCI-H460 lung, 8.94% (active); in the experiment on NCI-H522 lung it was -20.5% (active). The results for the growth in the experiment on A549/ATCC NSCLC, with 786-0 renal and in the experiment on COLO 205 colon were 21.8%, 28.1% and -34% (active), respectively.
Consider `COC(=O)C1Cc2ccccc2CN1C(=O)c1ccc2c(c1)Cc1ccccc1-2` (configuration not stated), for which the growth was 35.9% [50 µM] with NCI-H23 lung; 45.3% [50 µM] in the experiment with NCI-H226 lung; 68.2% [50 µM] in the experiment with NCI-H322M lung; 76.6% [50 µM] with HOP-62 NSCLC; 34.4% [50 µM] with NCI-H460 lung; 48.5% [50 µM] with HOP-92 NSCLC. For the same molecule, the growth is 18.5% [50 µM] in the experiment on NCI-H522 lung, 27.3% [50 µM] in the experiment with A549/ATCC NSCLC, 54% [50 µM] in the experiment with 786-0 renal and 32.2% [50 µM] in the experiment on COLO 205 colon.
For the molecule `N#CC1=C(N)Oc2c(sc3c(Br)cccc23)C1c1ccc(Cl)cc1` (configuration not stated), the growth in the experiment with NCI-H23 lung is 17.2%; with NCI-H226 lung, 39.7%; in the experiment with NCI-H322M lung it was 36.1%; with HOP-62 NSCLC it was 14.3%; in the experiment with NCI-H460 lung, 8.2% (active); in the experiment with HOP-92 NSCLC it was 35.6%. In addition, the growth in the experiment on NCI-H522 lung is -26.8% (active); in the experiment with A549/ATCC NSCLC, 1.31% (active); in the experiment with 786-0 renal it was 5.59% (active); in the experiment with COLO 205 colon, -42.2% (active).
As to `CCC(C)N(CCNc1cc(OC)cc2cccnc12)CC(C)C` (configuration not stated), the growth in the experiment with NCI-H23 lung is 86.5%; in the experiment with NCI-H226 lung, 92.7%; in the experiment on NCI-H322M lung it was 95.2%; in the experiment with HOP-62 NSCLC, 107%; in the experiment with NCI-H460 lung, 98%; with NCI-H522 lung, 82.8%. Further, the growth is 102% in the experiment on A549/ATCC NSCLC, 117% in the experiment with 786-0 renal and 96.6% in the experiment with COLO 205 colon.
With `NC(=O)c1c(NC(=O)c2ccc3ccccc3c2)sc2c1CCC(=O)C2`, the growth with NCI-H23 lung was 35.4%; in the experiment on NCI-H226 lung it was 91.8%; with HOP-62 NSCLC, 99.9%; in the experiment on NCI-H460 lung it was 92.6%; with HOP-92 NSCLC, 83.6%; in the experiment on NCI-H522 lung, 10.5%. In addition, the growth is 95.5% with A549/ATCC NSCLC and 99.6% in the experiment on 786-0 renal.
For `COc1ccccc1N1CCCCC1`, the growth in the experiment with NCI-H23 lung was 102%; in the experiment with NCI-H226 lung, 104%; in the experiment with HOP-62 NSCLC, 90.4%; in the experiment with NCI-H460 lung it was 109%; in the experiment with HOP-92 NSCLC, 104%; in the experiment on NCI-H522 lung, 93.8%. Moreover, the growth is 101% in the experiment with A549/ATCC NSCLC, 95.8% with 786-0 renal and 113% with COLO 205 colon.
For the molecule `CC1=C([Se]CC(OC(=O)CC[Se]c2ccccc2)C(=O)NC(C)(C)C)C(=O)c2ccccc2C1=O` (configuration not stated), the growth was -45.6% (active) in the experiment on NCI-H23 lung; -49.4% (active) with NCI-H226 lung; -36.1% (active) with HOP-62 NSCLC; -49.2% (active) with NCI-H460 lung; -74.5% (active) in the experiment on HOP-92 NSCLC; -38.7% (active) in the experiment with NCI-H522 lung. Besides, the growth in the experiment with A549/ATCC NSCLC is -1.39% (active); in the experiment on 786-0 renal, -90.2% (active); in the experiment on COLO 205 colon, -90.1% (active).
